Most compounds without a hit are left out; they make up all but 4.5% or so of the library.
tim23-1 inh: tim23-1 yeast growth inhibition; S. cerevisiae tim23-1 growth, BacTiter-Glo luminescence, 24 h; inhibition, % at 20 µM; 330,000 tested, 1.3% active; AID 463212;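 active = growth inhibition of the mutant yeast at or above 50%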;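 also: temperature-sensitive mutant grown at 25 °C; plate controls were DMSO-treated mutant yeast for no effect and medium wells lacking yeast for full effect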
tim10-1 inh: inhibits growth of tim10-1 mutant yeast. S. cerevisiae tim10-1 ts strain growth, BacTiter-Glo, 24 h. inhibition, % at 20 µM. 330,000 tested, 2.2% active;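 active = inhibition of at least 40%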;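 also: mutant grown at 25 °C; 0% = DMSO wells with yeast and 100% = wells holding no yeast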
TIM10 inh: inhibits growth of TIM10 yeast strain; S. cerevisiae TIM10 strain growth, BacTiter-Glo luminescence, 24 h; inhibition, % at 10 µM; 330,000 tested, 1.4% active;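 active = inhibition of 40% or more at the single tested concentration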;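 also: wild-type TIM10 isogenic control strain grown at permissive 25 °C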
PfHsp90 set2: inhibits growth of yeast expressing Plasmodium falciparum Hsp90; S. cerevisiae expressing PfHsp90, BacTiter-Glo ATP, 48 h; yeast lacking PDR1 and PDR3 efflux regulators; inhibition, % at 9.4 µM; 310,000 tested, 0.32% active;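 active = every replicate shows inhibition above about 80%, whatever the replicate mean, limit read from the data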;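 also: 0% = DMSO neutral controls and 100% = 20 µM radicicol positive controls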
NLRP3 yeast inh: NALP3 inhibition in yeast; Yeast reconstituted NLRP3/ASC/caspase-1, beta-gal luminescence, 24 h; inhibition, % at 10 µM; 330,000 tested, 0.39% active;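 active = inhibition of 50% or more; inactive = inhibition below 50%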;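 also: plate controls were induced DMSO wells for no effect and uninduced yeast grown without galactose for full effect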
SKKanGAS inh: inhibitors of SKKanGAS S. pyogenes growth in kanamycin (SK-promoter or general growth effect); BacTiter-Glo, 6 h; inhibition, % at 7.5 µM; 300,000 tested, 1.3% active; AID 1662;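 active = mean replicate score, as percent of positive control median, at least 50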;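 also: strain carries kanamycin resistance gene driven by streptokinase promoter and grows in 40 µg/ml kanamycin; loss of luminescence reflects streptokinase promoter inhibition or plain growth inhibition; 0% = median of DMSO wells and 100% = positive control at its reference dose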
tim10 confirm: confirmation of TIM10 yeast growth inhibitors. shares compounds with TIM10 inh. S. cerevisiae tim10 strain growth, BacTiter-Glo luminescence, 24 h. inhibition, % at 10 µM. 4,600 tested, 63% active. AID 463215;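 active = inhibition of yeast growth at or above a set limit in either of two replicates at 10 µM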;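 also: this counterscreen used the strain with wild-type TIM10; 0% = yeast with DMSO and 100% = medium wells lacking yeast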
Active calls of the source: *.

O=S(=O)(c1cccc2nonc12)N1CCCCC1 was read as tim23-1 inh -5.0, tim10-1 inh -3.1, TIM10 inh 0.9, PfHsp90 set2 -8.6, NLRP3 yeast inh -11.7 and SKKanGAS inh 0.0.
CC(=O)NC(c1ccco1)c1ccc2cccnc2c1O (configuration not stated) was read as tim23-1 inh 17.4, tim10-1 inh 29.7, TIM10 inh -10.7, PfHsp90 set2 4.0, NLRP3 yeast inh 33.6 and SKKanGAS inh 40.3.
For CCOC(=O)C1=C(C)N(CCCC(=O)O)C(=O)NC1c1ccccc1OS(=O)(=O)c1ccccc1[N+](=O)[O-] (configuration not stated) the results were tim23-1 inh -4.3, tim10-1 inh -18.3, TIM10 inh 97.2*, PfHsp90 set2 -5.8, NLRP3 yeast inh 18.0, SKKanGAS inh 4.2 and tim10 confirm -10.6.
Screening CC(=O)c1ccc2c(c1)Nc1ccccc1S2 returned tim23-1 inh 16.7, tim10-1 inh 15.6, TIM10 inh 87.9*, PfHsp90 set2 6.3, NLRP3 yeast inh 34.0, SKKanGAS inh -3.6 and tim10 confirm 2.7.
`CCOC(=O)c1cc(NC(=O)Nc2ccccc2Cl)c(C)nc1C` gave tim23-1 inh 6.5, tim10-1 inh 30.8, TIM10 inh 20.9, PfHsp90 set2 -84.7, NLRP3 yeast inh 24.0 and SKKanGAS inh -0.9.
Cc1ccc(C(=O)COC(=O)c2cc(Cl)nc3ccccc23)cc1C was read as tim23-1 inh 9.0, tim10-1 inh 19.1, TIM10 inh -21.8, PfHsp90 set2 -16.2, NLRP3 yeast inh 16.7 and SKKanGAS inh -8.1.
CCc1ccc(/C=C(\C)C(=O)c2c(C)cc(C)[nH]c2=O)cc1 was read as tim23-1 inh 12.6, tim10-1 inh 19.7, TIM10 inh 2.4, PfHsp90 set2 4.6, NLRP3 yeast inh 5.9 and SKKanGAS inh 3.1.
Screening Oc1ccc(Br)cc1-c1n[nH]c(=S)n1Cc1ccccc1 returned tim23-1 inh 24.6, tim10-1 inh 18.0, TIM10 inh 18.4, PfHsp90 set2 -18.6, NLRP3 yeast inh 22.7 and SKKanGAS inh 31.8.
For C=CCC1S/C(=N/N=C/c2cccs2)NC1=O (configuration not stated) the results were tim23-1 inh 12.3, tim10-1 inh 22.8, TIM10 inh 4.1, PfHsp90 set2 -28.2, NLRP3 yeast inh -5.6 and SKKanGAS inh -2.7.
`COc1ccc(S(=O)(=O)NCCc2c[nH]c3ccc(Cl)cc23)cc1` gave tim23-1 inh 22.9, tim10-1 inh -4.9, TIM10 inh 1.9, PfHsp90 set2 -10.6, NLRP3 yeast inh 21.3 and SKKanGAS inh -7.8.
`Cc1ccc(-c2cc(N)n(-c3ccccc3)n2)cc1` gave tim23-1 inh 12.7, tim10-1 inh 1.0, TIM10 inh 6.8, PfHsp90 set2 -1.9, NLRP3 yeast inh 46.3 and SKKanGAS inh 2.3.
COC(=O)c1ccccc1NC(=S)NC(=O)c1ccccc1 was read as tim23-1 inh 34.3, tim10-1 inh 14.2, TIM10 inh 37.2, PfHsp90 set2 13.7, NLRP3 yeast inh 4.5 and SKKanGAS inh 2.9.
For Cc1ccc(NC(=O)C/C(N)=N/OC(=O)Nc2cccc(Cl)c2)cc1 the results were tim23-1 inh 11.2, tim10-1 inh 35.9, TIM10 inh 40.3*, PfHsp90 set2 17.9, NLRP3 yeast inh 25.1 and tim10 confirm 24.2.
OCCNc1nc(Nc2ccc(Br)cc2)nc2ccccc12 was read as tim23-1 inh 12.5, tim10-1 inh 20.5, TIM10 inh 43.5*, NLRP3 yeast inh 23.9, SKKanGAS inh -1.7 and tim10 confirm 22.1.
`c1ccc2cc(CSCc3nc4ccccc4[nH]3)ccc2c1` gave tim23-1 inh 47.5, tim10-1 inh 35.3, TIM10 inh 53.4*, PfHsp90 set2 28.7, NLRP3 yeast inh 25.3, SKKanGAS inh 24.3 and tim10 confirm -6.0.
Screening Cc1ccc2cc3cc(C(=O)NCCCN4CCCC4)oc3nc2c1 returned tim23-1 inh 17.3, tim10-1 inh 6.3, TIM10 inh 45.2*, PfHsp90 set2 -1.8, NLRP3 yeast inh 5.5, SKKanGAS inh 4.1 and tim10 confirm 15.1.
O=C(C[n+]1ccc(/C=N/O)cc1)NC(=O)Nc1ccccc1 was read as tim23-1 inh 1.9, tim10-1 inh 0.2, TIM10 inh 21.5, PfHsp90 set2 -7.7 and NLRP3 yeast inh 3.7.
CCCC(=O)Nc1ccccc1Sc1ncnc2scc(-c3ccccc3)c12 was read as tim23-1 inh 47.0, tim10-1 inh 27.8, TIM10 inh 46.6*, PfHsp90 set2 -20.4, NLRP3 yeast inh 15.6, SKKanGAS inh -1.7 and tim10 confirm 50.8*.
O=S(=O)(NCc1ccc2c(c1)OCO2)c1ccc2c(c1)oc1ccccc12 was read as tim23-1 inh 39.6, tim10-1 inh 29.8, TIM10 inh 46.1*, PfHsp90 set2 1.4, NLRP3 yeast inh 10.6, SKKanGAS inh -12.7 and tim10 confirm 28.2*.
Screening COC(=O)Cc1ccc(NC(=S)NCCSc2ccc(C)cc2)cc1 returned tim23-1 inh 13.4, tim10-1 inh 38.9, TIM10 inh 54.6*, PfHsp90 set2 7.9, NLRP3 yeast inh 24.0, SKKanGAS inh -8.0 and tim10 confirm 35.5*.
For C=CCNc1nc(N)c([N+](=O)[O-])c(Nc2ccccc2OC)n1 the results were tim23-1 inh 30.8, tim10-1 inh 34.1, TIM10 inh 40.9*, PfHsp90 set2 -19.3, NLRP3 yeast inh 20.7, SKKanGAS inh 4.1 and tim10 confirm 69.2*.
Screening COCCCn1[nH]c2c3c(ccc2c1=O)C(=O)c1ccccc1C3=O returned tim23-1 inh 41.0, tim10-1 inh 32.7, TIM10 inh 41.5*, PfHsp90 set2 -61.9, NLRP3 yeast inh 4.0, SKKanGAS inh 21.0 and tim10 confirm 47.1*.
For Cc1cc(=O)[nH]c(Nc2ccccc2C)n1 the results were tim23-1 inh -7.3, tim10-1 inh -7.5, TIM10 inh 24.5, PfHsp90 set2 4.4, NLRP3 yeast inh 11.1 and SKKanGAS inh 0.3.
`CCN(CC)S(=O)(=O)c1ccc(N/N=C(\C)c2ccc(OC)cc2O)nc1` gave tim23-1 inh 44.6, tim10-1 inh 29.6, TIM10 inh 41.6*, PfHsp90 set2 -11.0, NLRP3 yeast inh 13.2, SKKanGAS inh 81.8* and tim10 confirm 39.5*.
Screening CCCOc1ccc(C2=NNC(c3cccs3)=Nc3ccc(OC)cc32)cc1 returned tim23-1 inh 40.0, tim10-1 inh 22.3, TIM10 inh 51.5*, PfHsp90 set2 -7.6, NLRP3 yeast inh 18.5, SKKanGAS inh 12.2 and tim10 confirm 38.8*.
Screening CC(C)[C@H](NS(=O)(=O)c1cccc(Cl)c1)C(=O)OCC(=O)N1CCN(c2ccccc2)CC1 returned tim23-1 inh 21.0, tim10-1 inh 38.8, TIM10 inh 47.0*, PfHsp90 set2 10.1, NLRP3 yeast inh 3.7, SKKanGAS inh 2.1 and tim10 confirm -6.9.

Source: PubChem (several laboratories)
